# Data reported in PubChem BioAssay (Tox21).
# Unmarked numbers belong to inactive results. Where a call stands in place of a potency, no number is given. Active and inactive are the calls of the source. Unless noted, the call rests on the fitted dose curve; in most records, active means well fitted curve in the direction sought with a large enough effect in the repeat runs; inconclusive means weak or mixed curves; inactive means no such curve, though single readings can be large; an effect the other way counts as inactive or inconclusive.
# Legend:
# [1] = qHTS assay for small molecule agonists of the p53 signaling pathway (AID 651631; calls by dose curve; further: nearly all actives have a fitted effect of over 15% in size; further: potency means the concentration at half of the fitted maximal effect)
# Summary of the method: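 Readout was fluorescence from the LiveBLAzer FRET substrate, applied for 2 h at room temperature after 16 h compound exposure at 37 °C. Cells were the p53RE-bla HCT-116 line, with beta-lactamase driven by p53 response elements.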
# [2] = qHTS assay for small molecules that induce genotoxicity in human embryonic kidney cells expressing luciferase-tagged ATAD5 (AID 651632); further: nearly all actives have a fitted effect of over 15% in size; further: potency means the concentration at half of the fitted maximal effect
# Summary of the method: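 Luminescence read-out: after 16 hr compound exposure at 37C, ATAD5-luciferase HEK293T cells received Amplite, 30 min RT, then CCD imaging. A rise in signal marks genotoxic stress.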
# [3] = qHTS assay for small molecule agonists of the p53 signaling pathway - cell viability (AID 651633; calls by dose curve; further: nearly all actives have a fitted effect of over 30% in size; further: potency means the concentration at half of the fitted maximal effect)
# Summary of the method: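 Viability counter-read: CellTiter-Glo luminescence (30 min, room temperature) in the same p53RE-bla plates. These plates had been exposed to compounds for 16 h at 37 C.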
# [4] = qHTS assay for small molecules that induce genotoxicity in human embryonic kidney cells expressing luciferase-tagged ATAD5 - cell viability (AID 651634; calls by dose curve; further: nearly all actives have a fitted effect of over 25% in size; further: potency means the concentration at half of the fitted maximal effect)
# Summary of the method: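 HEK293T ATAD5-luc cells, 2,000/well; compound 15.5 hr, 37C/5% CO2; CellTiter-Fluor 30 min, 37C; fluorescence read.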
# [5] = qHTS assay to test for compound auto fluorescence at 535 nm (green) in HepG2 cells (AID 720675)
# [6] = qHTS assay to test for compound auto fluorescence at 460 nm (blue) in HEK293 cells (AID 720678); further: potency means the concentration at half of the fitted maximal effect
# Summary of the method: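 Auto fluorescence in the blue band was quantified as triamterene equivalency. HEK293 cells were seeded at 2,000/well, dosed after a 4-5 hr attachment, and kept overnight at 37C before the 405/460 nm reading.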
# [7] = qHTS assay to test for compound auto fluorescence at 590 nm (red) in HEK293 cells (AID 720679)
# Summary of the method: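 Autofluorescence equivalency to Rose Bengal sodium, 540/590nm, in HEK293 cells exposed overnight to 23 nL compound per well.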
# [8] = qHTS assay to test for compound auto fluorescence at 535 nm (green) in HEK293 cells (AID 720680)
# [9] = qHTS assay to test for compound auto fluorescence at 535 nm (green) in HEK293 cell free culture (AID 720682)
# Summary of the method: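 Compounds were pin-transferred into cell-free DMEM with 10% FBS, and green fluorescence was read at excitation 485 nm and emission 535 nm. Intensities were expressed as fluorescein-equivalent values.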
# [10] = qHTS assay to test for compound auto fluorescence at 590 nm (red) in HEK293 cell free culture (AID 720683)
# Summary of the method: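 Red-channel autofluorescence of compounds in culture medium (DMEM, 10% FBS), no cells, measured at 540/590 nm. Rose Bengal sodium is the reference fluorophore for equivalence.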
# [11] = qHTS assay to test for compound auto fluorescence at 590 nm (red) in HepG2 cell free culture (AID 720684)
# Summary of the method: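 No cells present: MEM + 10% FBS only. Compound pinned in, red label read (540/590 nm). Activity = fluorescence equivalent to Rose Bengal sodium.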
# [12] = qHTS assay to test for compound auto fluorescence at 460 nm (blue) in HepG2 cell free culture (AID 720685); further: potency means the concentration at half of the fitted maximal effect
# Summary of the method: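 Cell-free plates of MEM plus 10% FBS received 23 nL compound or DMSO vehicle; blue-channel (405/460 nm) intensity scored against triamterene as reference fluorophore.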
# [13] = qHTS assay to test for compound auto fluorescence at 535 nm (green) in HepG2 cell free culture (AID 720686)
# [14] = qHTS assay to test for compound auto fluorescence at 460 nm (blue) in HepG2 cells (AID 720687); further: potency means the concentration at half of the fitted maximal effect
# Summary of the method: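 Blue-channel autofluorescence (Ex/Em 405/460 nm, triamterene-equivalent) was measured after 1 hr compound exposure at 37 C, 5% CO2. Cells were HepG2, plated overnight at 37 C in MEM plus 10% FBS.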
# [15] = molecular target: Glucocorticoid receptor (Homo sapiens) (UniProt P04150); assay: qHTS assay to identify small molecule agonists of the glucocorticoid receptor (GR) signaling pathway (AID 720691; active means well fitted activation curve with a large enough effect in the signal ratio in the repeat runs, not every such curve was filed as active; inconclusive means weak or mixed curves, or effect the other way; inactive means no such curve, though single readings can be large or run the other way; the % refers to the signal ratio; further: potency means the concentration at half of the fitted maximal effect)
# Summary of the method: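 HeLa GR-bla reporter line; cells pre-incubated 4 h, compound in DMSO 18 h at 37 C; LiveBLAzer B/G FRET substrate 2 h RT; fluorescence intensity read-out.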
# [16] = qHTS assay for small molecule disruptors of the mitochondrial membrane potential (AID 720635); further: potency means the concentration at half of the fitted maximal effect
# Summary of the method: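 Mitochondrial membrane potential tracked with Mito-MPS dye, red aggregates (ex 540/em 590 nm) against green monomers (ex 490/em 535 nm). Compound treatment 1 hr at 37C, dye 30 min in HepG2.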
# [17] = qHTS assay to test for compound auto fluorescence at 460 nm (blue) in HEK293 cell free culture (AID 720681); further: potency means the concentration at half of the fitted maximal effect
# Summary of the method: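 Blue fluorescence (Ex 405/Em 460 nm, triamterene-equivalent) was read immediately after pin transfer of compound or DMSO into medium (DMEM, 10% FBS) without cells.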
# [18] = molecular target: Glucocorticoid receptor (Homo sapiens) (UniProt P04150); assay: qHTS assay to identify small molecule antagonists of the glucocorticoid receptor (GR) signaling pathway (AID 720692; active means well fitted inhibition curve with a large enough effect in the signal ratio in the repeat runs, not every such curve was filed as active; inconclusive means weak or mixed curves, or effect the other way; inactive means no such curve, though single readings can be large or run the other way; the % refers to the signal ratio)
# Summary of the method: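 Read-out: beta-lactamase FRET substrate fluorescence, 2 h at room temperature, in HeLa cells stably carrying a GRE-driven bla reporter. Compounds were co-incubated with 5 nM dexamethasone agonist (final) for 18 h at 37 C.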
# [19] = qHTS assay for small molecule disruptors of the mitochondrial membrane potential - cell viability (AID 720634; calls by dose curve;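 further: human HepG2 liver cancer cells; series mostly up to about 83 µM; nearly all actives have a fitted effect of over 20% in size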)
# Summary of the method: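 Luminescence from CellTiter-Glo (ATP content) gave viability in HepG2 cells, read in the same wells as the MMP dye assay after 1 hr compound exposure at 37 C.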
# [20] = qHTS assay to test for compound auto fluorescence at 590 nm (red) in HepG2 cells (AID 720674)
# Summary of the method: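 Red autofluorescence (Ex/Em 540/590 nm, Rose Bengal sodium equivalents) was measured in HepG2 cells, 2,000 per well in MEM plus 10% FBS, plated overnight at 37 C. Readings were taken 1 hr after adding 23 nL compound or DMSO, at 37 C and 5% CO2.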
# Tags describe the fitted curve by direction and shape or compound fluorescence and quenching.
# Chain of Glucocorticoid receptor (Homo sapiens) (P04150 whole entry, looked up): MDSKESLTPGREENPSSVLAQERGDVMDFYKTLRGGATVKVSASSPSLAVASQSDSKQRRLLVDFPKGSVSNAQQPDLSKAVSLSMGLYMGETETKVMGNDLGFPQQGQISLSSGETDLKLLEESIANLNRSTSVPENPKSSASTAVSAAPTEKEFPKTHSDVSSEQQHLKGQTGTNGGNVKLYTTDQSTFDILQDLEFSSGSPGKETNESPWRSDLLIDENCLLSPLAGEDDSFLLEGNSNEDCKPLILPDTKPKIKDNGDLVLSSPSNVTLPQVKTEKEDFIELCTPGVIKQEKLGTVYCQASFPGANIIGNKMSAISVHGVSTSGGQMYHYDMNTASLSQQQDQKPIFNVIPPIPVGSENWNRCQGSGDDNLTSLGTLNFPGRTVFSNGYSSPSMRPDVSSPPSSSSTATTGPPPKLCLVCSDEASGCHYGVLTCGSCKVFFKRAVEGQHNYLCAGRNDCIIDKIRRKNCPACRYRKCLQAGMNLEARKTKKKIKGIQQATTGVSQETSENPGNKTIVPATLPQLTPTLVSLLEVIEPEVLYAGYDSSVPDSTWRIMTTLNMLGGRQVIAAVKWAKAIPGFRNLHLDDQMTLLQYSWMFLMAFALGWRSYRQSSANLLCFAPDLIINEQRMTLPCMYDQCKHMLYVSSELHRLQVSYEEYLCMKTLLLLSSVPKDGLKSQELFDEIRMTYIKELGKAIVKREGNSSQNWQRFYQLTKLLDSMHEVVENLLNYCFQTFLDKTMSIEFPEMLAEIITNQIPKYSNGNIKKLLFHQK
compound,measurement,setting,value
CCn1nc(C)c2c1C(=O)NCC(c1ccc(O)cc1)=N2,Potency,[1],inactive
same,Potency,[2],inactive
same,Potency,[3],inactive
same,Potency,[4],inactive
same,outcome,[5],inactive
same,Potency,[6],inactive
same,outcome,[7],inactive
same,outcome,[8],inactive
same,outcome,[9],inactive
same,outcome,[10],inactive
same,outcome,[11],inactive
same,Potency,[12],inactive
same,outcome,[13],inactive
same,Potency,[14],inactive
same,Potency,[15],inactive
CCC(C(=O)OCCOCCN(CC)CC)c1ccccc1 (stereo not drawn),Potency,[1],inactive
same,Potency,[2],inactive
same,Potency,[3],inactive
same,Potency,[4],inactive
same,Potency,[16],inactive
same,outcome,[5],inactive
same,Potency,[6],inactive
same,outcome,[8],inactive
same,Potency,[17],inactive
same,outcome,[9],inactive
same,outcome,[10],inactive
same,outcome,[11],inactive
same,Potency,[12],inactive
same,outcome,[13],inactive
same,Potency,[14],inactive
same,Potency,[15],inactive
same,Potency,[18],inactive
O=C(O)c1snc(Cl)c1Cl,Potency,[1],inactive
same,Potency,[2],inactive
same,Potency,[3],inactive
same,Potency,[19],inactive
same,outcome,[20],inactive
same,outcome,[5],inactive
same,outcome,[8],inactive
same,Potency,[17],inactive
same,outcome,[9],inactive
same,outcome,[10],inactive
same,outcome,[11],inactive
same,Potency,[12],inactive
same,outcome,[13],inactive
same,Potency,[14],inactive
same,Potency,[15],inactive
CCCCCC=CCC=CCCCCCCCC(=O)OCC,Potency,[1],inactive
same,Potency,[2],inactive
same,Potency,[3],inactive
same,Potency,[16],inactive
same,outcome,[5],inactive
same,Potency,[6],inactive
same,outcome,[8],inactive
same,Potency,[17],inactive
same,outcome,[9],inactive
same,outcome,[10],inactive
same,outcome,[11],inactive
same,Potency,[12],inactive
same,outcome,[13],inactive
same,Potency,[14],inactive
same,Potency,[15],inactive
COC(=O)Nc1nc2ccc(C(=O)c3cccs3)cc2[nH]1,Potency,[1],0.133 µM (active)
same,Potency,[2],2.37 µM (active)
same,Potency,[3],inactive
same,Potency,[19],inactive
same,Potency,[16],2.37 µM (active)
same,outcome,[5],inactive
same,Potency,[6],inactive
same,outcome,[7],inactive
same,outcome,[8],inactive
same,outcome,[9],inactive
same,outcome,[10],inactive
same,outcome,[11],inactive
same,Potency,[12],inactive
same,outcome,[13],inactive
same,Potency,[14],inactive
CN1C(=O)CC(C)(c2ccccc2)C1=O (stereo not drawn),Potency,[1],inactive
same,Potency,[2],inactive
same,Potency,[3],inactive
same,Potency,[19],inactive
same,Potency,[16],inactive
same,outcome,[5],inactive
same,outcome,[7],inactive
same,outcome,[8],inactive
same,Potency,[17],inactive
same,outcome,[9],inactive
same,outcome,[10],inactive
same,outcome,[11],inactive
same,Potency,[12],inactive
same,outcome,[13],inactive
same,Potency,[14],inactive
same,Potency,[15],inactive
CCC(C(=O)OCCN(CC)CC)c1ccccc1 (stereo not drawn),Potency,[1],inactive
same,Potency,[2],inactive
same,Potency,[3],inactive
same,Potency,[19],inactive
same,Potency,[16],inactive
same,outcome,[20],inactive
same,outcome,[5],inactive
same,Potency,[6],inactive
same,outcome,[7],inactive
same,outcome,[8],inactive
same,Potency,[17],inactive
same,outcome,[9],inactive
same,outcome,[10],inactive
same,outcome,[11],inactive
same,Potency,[12],inactive
same,outcome,[13],inactive
same,Potency,[14],inactive
same,Potency,[15],inactive
same,Potency,[18],inactive
CCCCC(=O)O[C@]1(C(=O)CO)CC[C@H]2[C@@H]3CCC4=CC(=O)CC[C@]4(C)[C@H]3[C@@H](O)C[C@@]21C,Potency,[1],inactive
same,Potency,[2],inactive
same,Potency,[4],inactive
same,Potency,[19],inactive
same,Potency,[16],inactive
same,outcome,[20],inactive
same,outcome,[5],inactive
same,outcome,[7],inactive
same,outcome,[8],inactive
same,Potency,[17],inactive
same,outcome,[9],inactive
same,outcome,[10],inactive
same,outcome,[11],inactive
same,Potency,[12],inactive
same,outcome,[13],inactive
same,Potency,[14],inactive
same,Potency,[15],0.0425 µM [inconclusive] (active)
CC(C)(C)C(=O)O,Potency,[1],inactive
same,Potency,[2],inactive
same,Potency,[3],inactive
same,Potency,[4],inactive
same,outcome,[5],inactive
same,Potency,[6],inactive
same,outcome,[7],inactive
same,outcome,[8],inactive
same,Potency,[17],inactive
same,outcome,[9],inactive
same,outcome,[10],inactive
same,outcome,[11],inactive
same,Potency,[12],inactive
same,outcome,[13],inactive
same,Potency,[14],inactive
same,Potency,[15],inactive
Nc1ccc(S(=O)(=O)O)cc1,Potency,[1],inactive
same,Potency,[2],inactive
same,Potency,[3],inactive
same,Potency,[4],inactive
same,Potency,[19],inactive
same,outcome,[5],inactive
same,outcome,[7],inactive
same,outcome,[8],inactive
same,Potency,[17],inactive
same,outcome,[9],inactive
same,outcome,[10],inactive
same,outcome,[11],inactive
same,Potency,[12],inactive
same,outcome,[13],inactive
same,Potency,[14],inactive
CC(C)(C)CC(C)(C)c1ccc(OCCO)cc1,Potency,[1],inactive
same,Potency,[4],54.2 µM (active)
same,Potency,[19],inactive
same,Potency,[16],60.8 µM (active)
same,outcome,[20],inactive
same,outcome,[5],inactive
same,outcome,[7],inactive
same,outcome,[8],inactive
same,Potency,[17],inactive
same,outcome,[9],inactive
same,outcome,[10],inactive
same,outcome,[11],inactive
same,Potency,[12],inactive
same,outcome,[13],inactive
same,Potency,[14],inactive
same,Potency,[15],inactive
C(=C\c1ccccc1)/CN1CCN(C(c2ccccc2)c2ccccc2)CC1,Potency,[1],inactive
same,Potency,[3],inactive
same,Potency,[4],inactive
same,Potency,[19],inactive
same,"fluorescence, relative to Rose Bengal",[20],-0.246% [at 18.6 µM]
same,"fluorescence, % of fluorescein control",[5],0.0028% [at 18.6 µM]
same,"fluorescence, % of triamterene",[6],0.048% [at 18.6 µM]
same,"fluorescence, % of fluorescent control",[7],0.417% [at 18.6 µM]
same,"fluorescence, % of fluorescein",[8],0.011% [at 18.6 µM]
same,"fluorescence, % of fluorescent control",[17],0.0548% [at 18.6 µM]
same,activity change,[9],-0.0228% [at 18.6 µM]
same,"fluorescence, % of Rose Bengal",[11],-0.312% [at 18.6 µM]
same,"fluorescence, % of fluorescent control",[12],0.108% [at 18.6 µM]
same,"fluorescence, % of fluorescein control",[13],0.012% [at 18.6 µM]
same,"fluorescence, % of fluorescent control",[14],0.0775% [at 18.6 µM]
CCCCC(CC)CNCC(CC)CCCC (stereo not drawn),Potency,[2],inactive
same,Potency,[3],inactive
same,Potency,[4],inactive
same,Potency,[19],inactive
same,Potency,[16],inactive
same,outcome,[20],inactive
same,outcome,[5],inactive
same,Potency,[6],inactive
same,outcome,[8],inactive
same,Potency,[17],inactive
same,outcome,[9],inactive
same,outcome,[11],inactive
same,Potency,[12],inactive
same,outcome,[13],inactive
same,Potency,[14],inactive
same,Potency,[15],inactive
Cc1c(C(=O)NN2CCCCC2)nn(-c2ccc(Cl)cc2Cl)c1-c1ccc(Cl)cc1,Potency,[2],inactive
same,Potency,[3],23.7 µM (active)
same,Potency,[4],inactive
same,Potency,[19],inactive
same,Potency,[16],23.7 µM (active)
same,outcome,[20],inactive
same,outcome,[5],inactive
same,Potency,[6],inactive
same,outcome,[7],inactive
same,outcome,[8],inactive
same,outcome,[9],inactive
same,outcome,[10],inactive
same,outcome,[11],inactive
same,Potency,[12],inactive
same,outcome,[13],inactive
same,Potency,[14],inactive
same,Potency,[15],inactive
CCc1c2c(nc3ccc(OC(=O)N4CCC(N5CCCCC5)CC4)cc13)-c1cc3c(c(=O)n1C2)COC(=O)[C@]3(O)CC,Potency,[1],2.66 µM (active)
same,Potency,[19],inactive
same,outcome,[20],inactive
same,outcome,[5],inactive
same,Potency,[6],12.6 µM [fluorescent] (active)
same,outcome,[7],inactive
same,outcome,[8],inactive
same,Potency,[17],12.6 µM (active)
same,outcome,[9],inactive
same,outcome,[10],inactive
same,outcome,[11],inactive
same,Potency,[12],12.6 µM [fluorescent] (active)
same,outcome,[13],inactive
same,Potency,[14],15.8 µM [fluorescent] (active)
